Measurements reported in the supplement of paper PMC4466140.

The binders below were run against AgAbp1 (assay: SPOT peptide array binding signal intensity (averaged, normalized) (arbitrary units (background-subtracted, floor 0; scale differs between SH3 domains)); higher = stronger binding of the SH3 domain to the peptide).
Summary of the method: (§1)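 GST-fused SH3 domains from four yeast species were expressed in E. coli BL21(DE3), purified on glutathione Sepharose and incubated at 10 μg/ml overnight at 4°C in TBS-based blocking buffer on cellulose membranes carrying synthetic 15-mer peptides, with cysteines replaced by serines. Bound protein was detected with anti-GST antibody, an HRP anti-mouse secondary and luminol, then imaged and quantified with Genespotter. Binding signal is the normalized, background-subtracted spot intensity averaged over replicates, in arbitrary units that differ between domains.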
For IKTRSVPKIPSIESV, the “SPOT peptide array binding signal intensity” value was 9.

What follows are binders tested against AgBbc1 in the same assay as above.
Summary of the method: as §1
With IKTRSVPKIPSIESV the “SPOT peptide array binding signal intensity” value was 78.8.

These binders were tested against AgBem1-D1 in the same assay as above.
Summary of the method: as §1
IKTRSVPKIPSIESV was tested, and the “SPOT peptide array binding signal intensity” value was 40.

What follows are binders tested against AgBzz1-D1 in the same assay as above.
Summary of the method: as §1
In the case of IKTRSVPKIPSIESV, the “SPOT peptide array binding signal intensity” value is reported as 24.5.

These binders were tested against AgBzz1-D2 in the same assay as above.
Summary of the method: as §1
For IKTRSVPKIPSIESV, the “SPOT peptide array binding signal intensity” value was 33.5.

Each binder was assayed against AgCyk3 in the same assay as above.
Summary of the method: as §1
For IKTRSVPKIPSIESV, the “SPOT peptide array binding signal intensity” value was 1.

What follows are binders tested against AgFus1 in the same assay as above.
Summary of the method: as §1
In the case of IKTRSVPKIPSIESV, the “SPOT peptide array binding signal intensity” value is reported as 4.

What follows are binders tested against AgHof1 in the same assay as above.
Summary of the method: as §1
For IKTRSVPKIPSIESV, the “SPOT peptide array binding signal intensity” value was 27.8.

Each binder was assayed against AgHse1 in the same assay as above.
Summary of the method: as §1
For IKTRSVPKIPSIESV, the “SPOT peptide array binding signal intensity” value was 19.5.

What follows are binders tested against AgLsb1 in the same assay as above.
Summary of the method: as §1
In the case of IKTRSVPKIPSIESV, the “SPOT peptide array binding signal intensity” value is reported as 71.

The binders below were run against AgLsb4 in the same assay as above.
Summary of the method: as §1
IKTRSVPKIPSIESV was tested, and the “SPOT peptide array binding signal intensity” value was 873.

These binders were tested against AgMyo5 in the same assay as above.
Summary of the method: as §1
For IKTRSVPKIPSIESV, the “SPOT peptide array binding signal intensity” value was 0.75.

Each binder was assayed against AgNbp2 in the same assay as above.
Summary of the method: as §1
With IKTRSVPKIPSIESV the “SPOT peptide array binding signal intensity” value was 2650.

What follows are binders tested against AgRvs167 in the same assay as above.
Summary of the method: as §1
For IKTRSVPKIPSIESV, the “SPOT peptide array binding signal intensity” value was 12.7.

Each binder was assayed against AgSho1 in the same assay as above.
Summary of the method: as §1
IKTRSVPKIPSIESV was tested, and the “SPOT peptide array binding signal intensity” value was 3.

The binders below were run against AgSla1-D1-D2 in the same assay as above.
Summary of the method: as §1
For IKTRSVPKIPSIESV, the “SPOT peptide array binding signal intensity” value was ≤ 0.

Each binder was assayed against AgSla1-D3 in the same assay as above.
Summary of the method: as §1
IKTRSVPKIPSIESV was tested, and the “SPOT peptide array binding signal intensity” value was ≤ 0.

Each binder was assayed against CaAbp1-D1 in the same assay as above.
Summary of the method: as §1
For IKTRSVPKIPSIESV, the “SPOT peptide array binding signal intensity” value was 182.

These binders were tested against CaAbp1-D2 in the same assay as above.
Summary of the method: as §1
With IKTRSVPKIPSIESV the “SPOT peptide array binding signal intensity” value was 82.

The binders below were run against CaBbc1 in the same assay as above.
Summary of the method: as §1
In the case of IKTRSVPKIPSIESV, the “SPOT peptide array binding signal intensity” value is reported as 604.

These binders were tested against CaBem1-D1 in the same assay as above.
Summary of the method: as §1
In the case of IKTRSVPKIPSIESV, the “SPOT peptide array binding signal intensity” value is reported as 0.5.

Each binder was assayed against CaBzz1-D1 in the same assay as above.
Summary of the method: as §1
With IKTRSVPKIPSIESV the “SPOT peptide array binding signal intensity” value was 197.

Each binder was assayed against CaBzz1-D2 in the same assay as above.
Summary of the method: as §1
IKTRSVPKIPSIESV was tested, and the “SPOT peptide array binding signal intensity” value was 245.

The binders below were run against CaCyk3 in the same assay as above.
Summary of the method: as §1
IKTRSVPKIPSIESV was tested, and the “SPOT peptide array binding signal intensity” value was 85.5.

What follows are binders tested against CaFus1 in the same assay as above.
Summary of the method: as §1
IKTRSVPKIPSIESV was tested, and the “SPOT peptide array binding signal intensity” value was 32.5.

Each binder was assayed against CaHof1 in the same assay as above.
Summary of the method: as §1
IKTRSVPKIPSIESV was tested, and the “SPOT peptide array binding signal intensity” value was ≤ 0.

The binders below were run against CaHse1 in the same assay as above.
Summary of the method: as §1
In the case of IKTRSVPKIPSIESV, the “SPOT peptide array binding signal intensity” value is reported as 5.

Each binder was assayed against CaLsb1 in the same assay as above.
Summary of the method: as §1
With IKTRSVPKIPSIESV the “SPOT peptide array binding signal intensity” value was ≤ 0.

The binders below were run against CaLsb4 in the same assay as above.
Summary of the method: as §1
In the case of IKTRSVPKIPSIESV, the “SPOT peptide array binding signal intensity” value is reported as 1880.

These binders were tested against CaMyo5 in the same assay as above.
Summary of the method: as §1
In the case of IKTRSVPKIPSIESV, the “SPOT peptide array binding signal intensity” value is reported as 1.25.

These binders were tested against CaNbp2 in the same assay as above.
Summary of the method: as §1
For IKTRSVPKIPSIESV, the “SPOT peptide array binding signal intensity” value was 320.

These binders were tested against CaRvs167 in the same assay as above.
Summary of the method: as §1
In the case of IKTRSVPKIPSIESV, the “SPOT peptide array binding signal intensity” value is reported as 339.

Each binder was assayed against CaRvs167-3 in the same assay as above.
Summary of the method: as §1
For IKTRSVPKIPSIESV, the “SPOT peptide array binding signal intensity” value was 15.

These binders were tested against CaSho1 in the same assay as above.
Summary of the method: as §1
IKTRSVPKIPSIESV was tested, and the “SPOT peptide array binding signal intensity” value was ≤ 0.

These binders were tested against CaSla1-D1-D2 in the same assay as above.
Summary of the method: as §1
For IKTRSVPKIPSIESV, the “SPOT peptide array binding signal intensity” value was 123.

These binders were tested against CaSla1-D3 in the same assay as above.
Summary of the method: as §1
IKTRSVPKIPSIESV was tested, and the “SPOT peptide array binding signal intensity” value was ≤ 0.

These binders were tested against ScAbp1 in the same assay as above.
Summary of the method: as §1
In the case of IKTRSVPKIPSIESV, the “SPOT peptide array binding signal intensity” value is reported as 11.

These binders were tested against ScBbc1 in the same assay as above.
Summary of the method: as §1
In the case of IKTRSVPKIPSIESV, the “SPOT peptide array binding signal intensity” value is reported as 37.8.

The binders below were run against ScBem1-D1 in the same assay as above.
Summary of the method: as §1
In the case of IKTRSVPKIPSIESV, the “SPOT peptide array binding signal intensity” value is reported as 38.5.

The binders below were run against ScBzz1-D1 in the same assay as above.
Summary of the method: as §1
With IKTRSVPKIPSIESV the “SPOT peptide array binding signal intensity” value was 26.

Each binder was assayed against ScBzz1-D2 in the same assay as above.
Summary of the method: as §1
With IKTRSVPKIPSIESV the “SPOT peptide array binding signal intensity” value was 13.

Each binder was assayed against ScCyk3 in the same assay as above.
Summary of the method: as §1
For IKTRSVPKIPSIESV, the “SPOT peptide array binding signal intensity” value was ≤ 0.

These binders were tested against ScFus1 in the same assay as above.
Summary of the method: as §1
IKTRSVPKIPSIESV was tested, and the “SPOT peptide array binding signal intensity” value was ≤ 0.

What follows are binders tested against ScHof1 in the same assay as above.
Summary of the method: as §1
For IKTRSVPKIPSIESV, the “SPOT peptide array binding signal intensity” value was 16.2.

Each binder was assayed against ScHse1 in the same assay as above.
Summary of the method: as §1
For IKTRSVPKIPSIESV, the “SPOT peptide array binding signal intensity” value was 26.

The binders below were run against ScLsb1 in the same assay as above.
Summary of the method: as §1
With IKTRSVPKIPSIESV the “SPOT peptide array binding signal intensity” value was 4.

These binders were tested against ScLsb2 in the same assay as above.
Summary of the method: as §1
IKTRSVPKIPSIESV was tested, and the “SPOT peptide array binding signal intensity” value was 61.

What follows are binders tested against ScLsb3 in the same assay as above.
Summary of the method: as §1
In the case of IKTRSVPKIPSIESV, the “SPOT peptide array binding signal intensity” value is reported as 4820.

These binders were tested against ScLsb4 in the same assay as above.
Summary of the method: as §1
IKTRSVPKIPSIESV was tested, and the “SPOT peptide array binding signal intensity” value was 1030.

What follows are binders tested against ScMyo3 in the same assay as above.
Summary of the method: as §1
With IKTRSVPKIPSIESV the “SPOT peptide array binding signal intensity” value was 4.5.

Each binder was assayed against ScMyo5 in the same assay as above.
Summary of the method: as §1
IKTRSVPKIPSIESV was tested, and the “SPOT peptide array binding signal intensity” value was 7.

These binders were tested against ScNbp2 in the same assay as above.
Summary of the method: as §1
With IKTRSVPKIPSIESV the “SPOT peptide array binding signal intensity” value was 3220.

The binders below were run against ScPex13 in the same assay as above.
Summary of the method: as §1
With IKTRSVPKIPSIESV the “SPOT peptide array binding signal intensity” value was 633.

These binders were tested against ScRvs167 in the same assay as above.
Summary of the method: as §1
For IKTRSVPKIPSIESV, the “SPOT peptide array binding signal intensity” value was 2950.

Each binder was assayed against ScSho1 in the same assay as above.
Summary of the method: as §1
In the case of IKTRSVPKIPSIESV, the “SPOT peptide array binding signal intensity” value is reported as 25.5.

What follows are binders tested against ScSla1-D1-D2 in the same assay as above.
Summary of the method: as §1
For IKTRSVPKIPSIESV, the “SPOT peptide array binding signal intensity” value was 146.

What follows are binders tested against ScSla1-D3 in the same assay as above.
Summary of the method: as §1
In the case of IKTRSVPKIPSIESV, the “SPOT peptide array binding signal intensity” value is reported as 38.5.

What follows are binders tested against SpAbp1-D1 in the same assay as above.
Summary of the method: as §1
With IKTRSVPKIPSIESV the “SPOT peptide array binding signal intensity” value was 5.

These binders were tested against SpBbc1 in the same assay as above.
Summary of the method: as §1
In the case of IKTRSVPKIPSIESV, the “SPOT peptide array binding signal intensity” value is reported as 28.8.

What follows are binders tested against SpBzz1-D1 in the same assay as above.
Summary of the method: as §1
With IKTRSVPKIPSIESV the “SPOT peptide array binding signal intensity” value was 236.

These binders were tested against SpBzz1-D2 in the same assay as above.
Summary of the method: as §1
For IKTRSVPKIPSIESV, the “SPOT peptide array binding signal intensity” value was 0.5.

The binders below were run against SpCyk3 in the same assay as above.
Summary of the method: as §1
For IKTRSVPKIPSIESV, the “SPOT peptide array binding signal intensity” value was ≤ 0.

The binders below were run against SpHof1 in the same assay as above.
Summary of the method: as §1
With IKTRSVPKIPSIESV the “SPOT peptide array binding signal intensity” value was 6.

What follows are binders tested against SpHof1-2 in the same assay as above.
Summary of the method: as §1
For IKTRSVPKIPSIESV, the “SPOT peptide array binding signal intensity” value was 9.

These binders were tested against SpHof1-3 in the same assay as above.
Summary of the method: as §1
IKTRSVPKIPSIESV was tested, and the “SPOT peptide array binding signal intensity” value was 150.

These binders were tested against SpHse1 in the same assay as above.
Summary of the method: as §1
IKTRSVPKIPSIESV was tested, and the “SPOT peptide array binding signal intensity” value was ≤ 0.

Each binder was assayed against SpLsb1 in the same assay as above.
Summary of the method: as §1
With IKTRSVPKIPSIESV the “SPOT peptide array binding signal intensity” value was 24.2.

Each binder was assayed against SpLsb4 in the same assay as above.
Summary of the method: as §1
With IKTRSVPKIPSIESV the “SPOT peptide array binding signal intensity” value was 6060.

These binders were tested against SpMyo1 in the same assay as above.
Summary of the method: as §1
IKTRSVPKIPSIESV was tested, and the “SPOT peptide array binding signal intensity” value was 11.5.

The binders below were run against SpNbp2 in the same assay as above.
Summary of the method: as §1
In the case of IKTRSVPKIPSIESV, the “SPOT peptide array binding signal intensity” value is reported as ≤ 0.

Each binder was assayed against SpPex13 in the same assay as above.
Summary of the method: as §1
IKTRSVPKIPSIESV was tested, and the “SPOT peptide array binding signal intensity” value was ≤ 0.

What follows are binders tested against SpRvs167 in the same assay as above.
Summary of the method: as §1
In the case of IKTRSVPKIPSIESV, the “SPOT peptide array binding signal intensity” value is reported as 1930.

These binders were tested against SpSla1-D1-D2 in the same assay as above.
Summary of the method: as §1
In the case of IKTRSVPKIPSIESV, the “SPOT peptide array binding signal intensity” value is reported as 4.

Each binder was assayed against SpSla1-D3 in the same assay as above.
Summary of the method: as §1
For IKTRSVPKIPSIESV, the “SPOT peptide array binding signal intensity” value was 1.
